Measurements taken from PubChem BioAssay (NCI).
About 83,000 compounds went through this panel and 20% of them were active in at least one assay; those are over-represented in the sample as a whole.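 Treatment: one concentration, 48 hours, 96-well format. Scoring: percent growth, with anything below 10 considered active.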 Unmarked numbers belong to inactive results. The source made the active and inactive calls.

How the values were obtained:
Test in all cases: NCI-60 one-dose screen, 48 h (100 = growth as untreated, 0 = no growth, -100 = all killed)
Settings in all cases: 10 µM unless noted
SR leukemia = tested on: SR leukemia
RPMI-8226 leukemia = tested on: RPMI-8226 leukemia
OVCAR-8 ovarian = tested on: OVCAR-8 ovarian
OVCAR-5 ovarian = tested on: OVCAR-5 ovarian
OVCAR-4 ovarian = tested on: OVCAR-4 ovarian
IGROV1 ovarian = tested on: IGROV1 ovarian
OVCAR-3 ovarian = tested on: OVCAR-3 ovarian
HS 578T breast = tested on: HS 578T breast
NCI/ADR-RES ovarian = tested on: NCI/ADR-RES ovarian
T-47D breast = tested on: T-47D breast
BT-549 breast = tested on: BT-549 breast
MDA-MB-435 melanoma = tested on: MDA-MB-435 melanoma
SW-620 colon = tested on: SW-620 colon
MCF7 breast = tested on: MCF7 breast
HCT-116 colon = tested on: HCT-116 colon
HCC-2998 colon = tested on: HCC-2998 colon
KM12 colon = tested on: KM12 colon
SK-OV-3 ovarian = tested on: SK-OV-3 ovarian

Row | SMILES | growth (SR leukemia) | growth (RPMI-8226 leukemia) | growth (OVCAR-8 ovarian) [%] | growth (OVCAR-5 ovarian) [%] | growth (OVCAR-4 ovarian) | growth (IGROV1 ovarian) [%] | growth (OVCAR-3 ovarian) | growth (HS 578T breast) | growth (NCI/ADR-RES ovarian) | growth (T-47D breast) | growth (BT-549 breast) [%] | growth (MDA-MB-435 melanoma) | growth (SW-620 colon) [%] | growth (MCF7 breast) | growth (HCT-116 colon) | growth (HCC-2998 colon) [%] | growth (KM12 colon) | growth (SK-OV-3 ovarian) [%]
1 | Cc1ccc(-n2cc(/C=N/NC(=O)c3nc(N)n[nH]3)c(-c3ccc(S(C)(=O)=O)cc3)n2)cc1 | 79.3% | 100% | 100 | 105 | 101% | 98.4 | 95.7% | 108% | 100% | 97.5% | 101 | 87.9% | 93.3 | 94.2% | 104% | 115 | 105% | 
2 | N#Cc1cccc(CN2CCC3=C(C2)C(=O)N(Cc2ccc(Cl)cc2)C2=NCCN23)c1 | 32.9% | 17% | 20.2 | 38.6 | 20.4% | 54.4 | 23.4% |  | 13.5% | 23.7% | 45.4 | 19.9% | 33 | 14.1% | 19.6% | 17.6 | 40.9% | 
3 | Cc1ccc(-n2c(/C=C3\C(=O)Nc4ccccc43)ccc2CO)cc1 | 46.6% | 69.4% | 94.3 | 104 | 90.1% | 75 | 65.4% | 87.3% | 55.7% | 77.4% | 66.6 |  | 43.3 | 34.5% | 52.8% | 95.7 | 18.8% | 
4 | Cc1ccc(S(=O)(=O)NCCNc2nc(Nc3ccc(N4CCN(C)CC4)cc3)nc3ccsc23)cc1 | 18.1% | 84.2% | 104 | 113 | 95.1% | 108 |  | 89% | 100% | 102% |  | 109% | 103 | 87.4% | 69.7% | 104 | 100% | 129
5 | NC(=O)c1cccc(C#CCNC[C@H]2C[C@@H](n3ccc4c(Cl)ncnc43)[C@H](O)[C@@H]2O)c1 | 112% | 110% | 101 | 98.4 | 111% | 101 | 113% | 101% | 106% | 96.6% | 102 | -89.6% (active) | 104 | 96.5% | 104% | 107 | 106% | 
6 | O=C(Nc1nonc1-c1ccccc1)c1ccc(C(F)(F)F)cc1 | 85.6% | 74.2% | 86.6 | 100 | 91.2% | 96.4 |  | 101% | 85.2% | 76% |  | 82.7% | 94.6 | 72.3% | 86.2% | 101 | 97.4% | 112
7 | CC1(C)CC[C@]2(C(=O)O)CC[C@]3(C)C(=CC[C@@H]4[C@@]5(C)CC/C(=N\OCCC#N)C(C)(C)[C@@H]5CC[C@]43C)[C@@H]2C1 | 103% | 97.5% | 109 | 103 | 82.6% | 85.7 | 110% | 107% | 116% | 104% | 106 | 101% | 94.2 | 95.5% | 96.4% | 116 | 105% | 
8 | Cc1c(F)cc(C(N)=O)cc1NCC(=O)Nc1ccc([N+](=O)[O-])cc1 | 107% | 110% | 99.8 | 89.5 | 67.8% | 80.1 | 96.7% | 88.4% | 96.6% | 102% | 98 | 99.8% | 92.9 | 87.1% | 99.9% |  | 98.6% | 
9 | COc1ccc(/C=N/NC2=NC3C(S2)N(C)C(=O)N3C)cc1 (centres undefined) | 6.64% (active) | 10.5% | 35.6 | 50.4 | 75.6% | 40.9 | -17.1% (active) | 0.337% (active) | 30.7% | 26.7% | 66 | -56.4% (active) | 16.1 | 15.4% | 33.5% | 67 | 20.8% | 
10 | COc1ccc(-n2c(SCc3nnc(NC(=O)c4ccc(Br)cc4)s3)nc3cc(OC)c(OC)cc3c2=O)cc1 | 101% | 104% | 94.9 | 95.5 | 93.8% | 102 |  | 99% | 78.8% | 112% |  |  | 95.7 | 85.6% | 96.2% | 88.2 | 90.6% | 108
11 | NS(=O)(=O)c1ccc(Nc2cc(-c3ccccc3)nc(SCC(=O)c3ccccc3)n2)cc1 | 101% | 93.7% | 99.3 | 104 | 102% | 97.4 |  |  | 101% | 97.5% | 97.6 | 93.4% | 102 | 89.5% | 101% | 101 | 102% | 110
12 | Nc1nc(N)c2c(n1)NC(c1ccc(C(F)(F)F)cc1)CC(c1ccc(Nc3nc(NCCO)nc(N4CCOCC4)n3)cc1)=N2 (centres undefined) | 5.13% (active) | 28.9% | 60.2 | 97.6 | 79.5% | 72.6 | 61.2% | 58.5% | 97.5% | 62.7% | 76.3 | 65.9% | 56.7 | 33.7% | 35.8% | 86.4 | 51.2% | 
13 | CC1(C)[C@@H](O)CC[C@]2(C)[C@H]3CC[C@@H]4[C@H]5[C@H](C(=O)/C=C\c6ccccn6)CC[C@]5(O)CC[C@@]4(C)[C@]3(C)CC[C@@H]12 | -17.6% (active) | -19.2% (active) | 39.5 | 48.4 | 32.9% | 34.5 | 25.4% | 39.2% | 26.4% | 59% | 36 | 27.4% | 18.5 | 31.8% | 2.84% (active) |  | 30.7% | 
14 | COc1c(N2CC3CCCNC3C2)c(F)cc2c(=O)c(C(=O)N/N=C/c3c[nH]c4ccccc34)cn(C3CC3)c12 (centres undefined) | -12.2% (active) | 78.2% | 99 | 116 | 106% | 97.9 | 103% | 110% | 104% | 116% | 100 | 105% | 90.7 | 55% | 56.7% | 119 | 98.7% | 
15 | COc1ccc(C(=O)CSc2nc3c(c(Nc4ccc(S(N)(=O)=O)cc4)n2)CCCC3)cc1 | 69.6% | 83.6% | 92.3 | 123 | 87.8% | 112 |  | 110% | 103% | 71.3% |  | 103% | 86.4 | 97.8% | 93% | 97.6 | 73.7% | 120
16 | NC(N)=Nc1ccc(Oc2cccc(Nc3ccc(Cl)c(C(F)(F)F)c3)c2)cc1 | -26.4% (active) | 33.7% | 68.6 | 58.8 | 55.6% | 17.2 | 35% | 52% | 91.6% | 35.3% | 77 | 32.3% | 30.2 | 11.3% | 27.5% | 20.3 | 7.04% (active) | 
17 | Cc1cc(C)c(N2C(=O)CC(Nc3ccc(Cl)cc3Cl)C2=O)c(C)c1 (centres undefined) | 97.5% | 99.9% | 101 | 100 | 102% | 104 |  | 95.8% | 107% | 93.7% |  | 102% | 102 | 91% | 104% | 118 | 105% | 108
18 | O=C(NNc1nc2cc(F)ccc2n2cccc12)c1ccncn1 | 8.74% (active) | 16.8% | 18.7 | 45 | -6.78% (active) | 15.5 | 5.01% (active) |  | 5.87% (active) | 4.38% (active) | 21.9 | 31.5% | 22.7 | 7.62% (active) | 18.3% | 53.2 | 23.1% | 
